Results on 87 sequences are retold here after publication PMC10668032, “Altered binding affinity of SIX1-Q177R correlates with enhanced WNT5A and WNT pathway effector expression in Wilms tumor”.

Over roughly 33,000 sequences, “e-score” has its median near -0.053; the highest 2% begin near 0.38. This is one part of a sample in which the highest values are shown more often than they occur.

The assay deals with T1, SIX1 homeodomain (reference allele) (human, UniProt Q15475 108-198).
T1 sequence: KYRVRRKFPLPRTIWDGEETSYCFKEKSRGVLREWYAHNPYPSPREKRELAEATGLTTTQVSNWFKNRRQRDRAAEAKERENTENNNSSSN
Nature of the assay: universal protein binding microarray; Universal all-10-mer PBM (8x60K, AMADID 030236), 300 nM GST-tagged protein, Alexa Fluor 488 anti-GST; buffer, salt, pH and temperature not stated (as in Berger); high values mean tight binding. To be noted: protein: ivt; tags: N-terminal GST; dsDNA, one strand shown. The essentials:
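GST-tagged homeodomains were made by in vitro transcription/translation and quantified by anti-GST western blot against a recombinant GST standard curve. They were applied in duplicate at 300 nM final concentration to universal 'all 10-mer' protein binding microarrays (8×60K format). Binding was quantified as 8-mer E-scores with the Universal PBM Analysis Suite.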
Consider AGATGAGA, for which the binding signal worked out at 0.224 ± 0.0832 E-score.

On to GAATAATC, for which the binding signal came to 0.209 ± 0.0094 E-score.

Regarding TAATATGA, the binding signal came out at 0.196 ± 0.0472 E-score.

As to TACTGATA, the binding signal was determined as 0.418 ± 0.0125 E-score.

Turning to TAGTATCA, the binding signal is 0.457 ± 0.0196 E-score.

On to CCACTATC, for which the binding signal was found to be 0.227 ± 0.0482 E-score.

On to GAGGACAC, for which the binding signal came out at 0.222 ± 0.0132 E-score.

For the sequence ATATGGGC, the binding signal was determined as 0.326 E-score.

With CCGGGTGA, the binding signal came to 0.201 ± 0.0475 E-score.

Take TAGATACA: the binding signal was 0.25 ± 0.019 E-score.

Turning to ATAGCCCC, the binding signal worked out at 0.181 ± 0.0335 E-score.

Consider CGGTGATA, for which the binding signal stood at 0.4094 ± 0.00389 E-score.

On to GAGATACC, for which the binding signal is 0.44068 ± 0.000332 E-score.

With TATCAGAA, the binding signal stood at 0.354 ± 0.0409 E-score.

With GATATGCC, the binding signal turned out to be 0.427 ± 0.0454 E-score.

Turning to TATCCACA, the binding signal turned out to be 0.326 ± 0.0288 E-score.

Consider CCGGCTAA, for which the binding signal came out at 0.178 ± 0.0089 E-score.

As to AATACTAC, the binding signal was 0.181 ± 0.00602 E-score.

For the sequence GATACGCA, the binding signal was determined as 0.4207 ± 0.00257 E-score.

For GTGATCAC, the binding signal was found to be 0.306 ± 0.0127 E-score.

On to CTGATATA, for which the binding signal turned out to be 0.358 ± 0.0287 E-score.

As to CGATCGTA, the binding signal worked out at 0.212 ± 0.0626 E-score.

Consider GATCGGTA, for which the binding signal was 0.3365 ± 0.000728 E-score.

TATCCTGA: the binding signal turned out to be 0.382 ± 0.0186 E-score.

For the sequence AGTATCCA, the binding signal came to 0.391 ± 0.00372 E-score.

ACACCCGA: the binding signal came to 0.294 ± 0.0236 E-score.

For the sequence CATAGATA, the binding signal came to 0.259 ± 0.0781 E-score.

Regarding GATACTGC, the binding signal was determined as 0.44524 ± 0.000438 E-score.

For the sequence ATCGGATC, the binding signal is 0.426 ± 0.0203 E-score.

On to CGGCTCAC, for which the binding signal amounted to 0.174 ± 0.0262 E-score.

AGAGATCG: the binding signal was 0.25548 ± 0.000134 E-score.

Turning to ATATGCGA, the binding signal was 0.276 ± 0.0349 E-score.

As to AGACGGTA, the binding signal turned out to be 0.196 ± 0.0243 E-score.

Regarding GCGATCGC, the binding signal turned out to be 0.378 ± 0.0183 E-score.

As for GCTATATA, the binding signal came to 0.2534 ± 0.00173 E-score.

On to AGCGATCG, for which the binding signal is 0.211 ± 0.0392 E-score.

For GTGTGAGA, the binding signal worked out at 0.245 ± 0.029 E-score.

In the case of CTGTATTA, the binding signal amounted to 0.18 ± 0.00737 E-score.

As to ATACGGGG, the binding signal turned out to be 0.335 ± 0.018 E-score.

On to ATCATGTC, for which the binding signal turned out to be 0.295 ± 0.0201 E-score.

Take ATACACAG: the binding signal was determined as 0.289 ± 0.0145 E-score.

In the case of GATCATCA, the binding signal is 0.34 ± 0.00658 E-score.

Consider GCGATCCA, for which the binding signal stood at 0.345 ± 0.0824 E-score.

On to ATAGCCTG, for which the binding signal stood at 0.205 ± 0.031 E-score.

Take ATCTCATG: the binding signal is 0.197 ± 0.0118 E-score.

For the sequence GAGATCTC, the binding signal turned out to be 0.292 ± 0.0824 E-score.

Regarding TATCGCAA, the binding signal stood at 0.33 ± 0.0108 E-score.

With ACACCCTG, the binding signal is 0.321 ± 0.0135 E-score.

As to AGAATGAT, the binding signal is 0.216 ± 0.0443 E-score.

On to GAGCCGGA, for which the binding signal is 0.166 ± 0.0429 E-score.

CAGTATCG: the binding signal amounted to 0.4353 ± 0.00267 E-score.

Regarding GGGATAAA, the binding signal amounted to 0.212 ± 0.0282 E-score.

Turning to AGCAGTAT, the binding signal is 0.313 ± 0.00754 E-score.

For ACACCTCG, the binding signal is 0.3009 ± 0.00176 E-score.

With GATTGATA, the binding signal was 0.381 ± 0.046 E-score.

As to GCATACAC, the binding signal is 0.155 ± 0.0339 E-score.

As to AGCATATC, the binding signal was found to be 0.408 ± 0.0304 E-score.

Regarding CCTGAGAC, the binding signal was determined as 0.168 ± 0.0173 E-score.

Take AGTATCCG: the binding signal is 0.396 ± 0.0105 E-score.

Take TATTAAAA: the binding signal was determined as 0.18 ± 0.0684 E-score.

For CCCCTATA, the binding signal stood at 0.198 ± 0.0352 E-score.

On to TATCCGAA, for which the binding signal amounted to 0.334 ± 0.0355 E-score.

On to GTCGTATA, for which the binding signal was found to be 0.186 ± 0.0245 E-score.

Regarding ATCAATCA, the binding signal was determined as 0.221 ± 0.00233 E-score.

With ATAGCTAC, the binding signal was determined as 0.163 ± 0.0342 E-score.

As to ACGGATCG, the binding signal turned out to be 0.354 ± 0.0265 E-score.

For ATATGCCC, the binding signal stood at 0.339 ± 0.0543 E-score.

For the sequence CATGGTGA, the binding signal came to 0.225 ± 0.035 E-score.

As to ATTATCTC, the binding signal came to 0.203 ± 0.126 E-score.

With TAGGATGA, the binding signal amounted to 0.199 ± 0.0352 E-score.

Take ATGAGCTC: the binding signal was determined as 0.166 ± 0.0357 E-score.

As for ATACCTTG, the binding signal was determined as 0.335 ± 0.0223 E-score.

In the case of CATATGCC, the binding signal turned out to be 0.162 ± 0.0394 E-score.

Regarding ATACATCG, the binding signal came out at 0.238 ± 0.0407 E-score.

CATGAAAG: the binding signal was 0.157 ± 0.0184 E-score.

As to GGCGATAC, the binding signal was determined as 0.4435 ± 0.00237 E-score.

On to GCATATTA, for which the binding signal was 0.249 ± 0.0567 E-score.

For ATTAAATA, the binding signal stood at 0.24 ± 0.0313 E-score.

As for GACATATC, the binding signal came out at 0.386 ± 0.0597 E-score.

Turning to ATGACACG, the binding signal came out at 0.289 ± 0.0161 E-score.

For the sequence CGGATCAA, the binding signal amounted to 0.417 ± 0.0173 E-score.

On to GAGGGGTA, for which the binding signal came out at 0.257 ± 0.0214 E-score.

Consider ATCACCGC, for which the binding signal was determined as 0.191 ± 0.00595 E-score.

As for ATCCGGGC, the binding signal is 0.3565 ± 0.000735 E-score.

Turning to GGTATCAA, the binding signal is 0.486 ± 0.00747 E-score.

Take ACAATATC: the binding signal was found to be 0.309 ± 0.0486 E-score.

On to GATGCGGA, for which the binding signal is 0.199 ± 0.0357 E-score.
